Measured values taken from PubChem BioAssay AID489042 (NMMLSC, 2010).
A number with no mark means an inactive call. Active and inactive are the calls of the source. Cut-off read from the data, not from the text of the source: active = inhibition score above about 11; inactive = the rest.

Assay: S. cerevisiae short- and long-term growth effects – BY4741, OD595, 24 h, dose response (AID 489042)
Conditions: hits give high values

| Structure (SMILES) | inhibition score |
| --- | --- |
| COc1ccc2nc3cccc(OC)c3nc2c1 | 10 |
| NC(=O)CSc1nnc(-c2ccc([N+](=O)[O-])cc2)o1 | 0 |
| O=C(Nc1cccc(Cl)c1)Nc1ccc2nccnc2c1 | 0 |
| O=C1c2c(O)ccc(O)c2C(=O)c2c(NCCNCCO)ccc(NCCNCCO)c21 | 0 |
| CSc1nnc2c3cc(F)ccc3n(C)c2n1 | 21 (active) |
| CC(C)OC(=O)c1ccc2nc3ccccc3nc2c1 | 10 |
| FC(F)(F)c1nc2cc3nc4ccccc4[nH]c3cc2n1 | 0 |
| C[C@@]12C(=O)OC(=O)[C@]1(C)C1CCC2O1 | 21 (active) |
| Cc1ccc(-c2nn(C(C)(C)C)c3ncnc(N)c23)cc1 | 21 (active) |
| CSc1nnc(-c2ccc([N+](=O)[O-])cc2)o1 | 0 |
| O=C(Nc1ccc2nc3ccccc3nc2c1)c1ccccc1 | 21 (active) |
| C#CCSc1nnc(-c2ccc([N+](=O)[O-])cc2)o1 | 0 |
| Cc1cc(C)c2[nH]c3nc(SCC(=O)O)nnc3c2c1 | 0 |
| CC(=O)Nc1ccc2nc3ccccc3nc2c1 | 0 |
| COc1ccc2c3c(cccc13)N(C)N=C2C | 10 |
| COc1ccc2c(c1)c1nnc(SC)nc1n2C | 21 (active) |
| CCN(CC)C(=O)c1cccc2nc3ccccc3nc12 | 0 |
| N#CCc1nn(-c2ccccc2)c2ncnc(N)c12 | 0 |
| CC(C)(C)Nc1ncnc2c1cnn2-c1ccccc1 | 10 |
| CCC(=Nc1ccccc1O)C1=C(O)CC(c2ccccc2)CC1=O (centres undefined) | 10 |
| O=C(/C=C/c1cccs1)NC(=S)NNC(=O)Cc1cccs1 | 21 (active) |
| CCN(CC)c1ccc2nc3ccc(N)cc3[n+](-c3ccccc3)c2c1 | 0 |
| O=C(Nc1ccc2nc3ccccc3nc2c1)c1ccc(Br)cc1 | 0 |
| CC(C)(C)n1nc(-c2ccc(Cl)cc2)c2c(N)ncnc21 | 21 (active) |
| Cc1ccccc1NC(=O)c1cccc2nc3ccccc3nc12 | 0 |
| COC(=O)c1cccc2nc3c(C(C)O)cccc3nc12 (centres undefined) | 0 |
| CCn1c2ccccc2c2n[nH]c(=S)nc21 | 0 |
| [O-][n+]1c2ccccc2[n+]([O-])c2cc(O)ccc21 | 10 |
| C/C(=N\Nc1ncnc2sc(C)c(C)c12)c1ccccn1 | 21 (active) |
